# Some of the results follow. Values without a mark were called inactive. Active and inactive are the calls of the source.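 Rule for the calls, unless noted: active = reconfirmed compounds whose average cytotoxicity reaches 50% or more; inactive = the rest.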
# Legend:
# [1] = PPC-1 cell viability loss – ATP content luminescence, cytotoxicity control for TRAIL apoptosis potentiator project, confirmation (AID 1447); details: PPC-1 viability, ATPlite luminescence, overnight; at 5 µM; hits give high values;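 note: 0% = DMSO-treated cells and 100% = wells holding medium but no cells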
# [2] = lowers stimulated NF-kB luciferase signal in Jurkat – cell-based, luminescence, single concentration, T-cell NF-kB inhibitor project, confirmation (AID 435020;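 active = inhibition reaching about 45% at 4 µM in either replicate, limit read from the data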;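 note: plate controls were PMA/ionomycin stimulated DMSO wells for no effect and unstimulated DMSO wells for full effect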); details: PMA/ionomycin-induced, 16 h, at 4 µM, hits give high values
# [3] = molecular target: Sentrin-specific protease 8 (Homo sapiens) (UniProt Q96LD8); experiment: human SENP8 peptidase blockers, hit retest – biochemical, luminescence, single concentration, confirmation (AID 488912;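 active = mean inhibition across replicates above about 50%, limit read from the data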); details: Recombinant SENP8, Z-RLRGG-aminoluciferin luminescence, 60 min; at 12.5 µM; hits give high values
# [4] = molecular target: Sentrin-specific protease 6 (Homo sapiens) (UniProt Q9GZR1); experiment: inhibition of human SENP6 catalytic domain – biochemical, luminescence, single concentration, confirmation (AID 488915;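 active = mean inhibition above about 50% in the one-dose retest, limit read from the data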); details: recombinant SENP6, Z-RLRGG-aminoluciferin luminescence; at 12.5 µM; hits give high values
# [5] = molecular target: Sentrin-specific protease 7 (Homo sapiens) (UniProt Q9BQF6); experiment: human SENP7 peptidase blockers, hit retest – biochemical, luminescence, single concentration, confirmation (AID 488917;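 active = mean inhibition above about 50% in the one-dose retest, limit read from the data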); details: recombinant SENP7, Z-RLRGG-aminoluciferin luminescence, 40 min; at 12.5 µM; hits give high values
# Caspase-3 (Homo sapiens) = Caspase-3 (Homo sapiens) (UniProt P42574); experiment: human caspase-3 activity blockade, out-of-family – biochemical, single concentration, selectivity assay for SENP inhibitor project, confirmation (AID 488918;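 active = mean inhibition above about 50%, limit read from the data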;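 note: plate controls were enzyme with DMSO for no effect and wells without caspase-3 for full effect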); details: purified caspase-3, Z-DEVD-aminoluciferin luminescence, 60 min; at 12.5 µM; hits give high values
# [6] = Ultra-Glo luciferase signal interference – biochemical, single concentration, SENP8 reaction pre-completed, artefact control for SENP inhibitor project, confirmation (AID 488919;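 active = mean inhibition above about 50% when retested at one dose, limit read from the data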;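 note: plate controls were DMSO wells with completed reaction for no effect and substrate without enzyme for full effect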); details: Pre-incubated SENP8/Z-RLRGG-aminoluciferin, luciferase luminescence interference; at 12.5 µM; hits give high values
# Chain of Sentrin-specific protease 6 (Homo sapiens) (Q9GZR1 628-1112 limits assumed): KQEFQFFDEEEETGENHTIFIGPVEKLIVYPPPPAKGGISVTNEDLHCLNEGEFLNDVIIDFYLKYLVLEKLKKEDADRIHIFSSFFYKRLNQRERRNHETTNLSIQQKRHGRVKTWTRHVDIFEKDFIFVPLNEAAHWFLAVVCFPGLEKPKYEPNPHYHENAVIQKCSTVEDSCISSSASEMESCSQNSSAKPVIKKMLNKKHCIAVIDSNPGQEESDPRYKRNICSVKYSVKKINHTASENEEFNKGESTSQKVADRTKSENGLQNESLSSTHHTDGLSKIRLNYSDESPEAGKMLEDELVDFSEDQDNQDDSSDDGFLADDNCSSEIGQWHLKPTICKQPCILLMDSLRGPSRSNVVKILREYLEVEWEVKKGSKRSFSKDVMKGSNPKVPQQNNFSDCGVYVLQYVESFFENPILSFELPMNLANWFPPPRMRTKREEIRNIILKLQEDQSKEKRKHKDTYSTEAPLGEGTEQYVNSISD
# Chain of Sentrin-specific protease 7 (Homo sapiens) (Q9BQF6 706-1050 limits assumed): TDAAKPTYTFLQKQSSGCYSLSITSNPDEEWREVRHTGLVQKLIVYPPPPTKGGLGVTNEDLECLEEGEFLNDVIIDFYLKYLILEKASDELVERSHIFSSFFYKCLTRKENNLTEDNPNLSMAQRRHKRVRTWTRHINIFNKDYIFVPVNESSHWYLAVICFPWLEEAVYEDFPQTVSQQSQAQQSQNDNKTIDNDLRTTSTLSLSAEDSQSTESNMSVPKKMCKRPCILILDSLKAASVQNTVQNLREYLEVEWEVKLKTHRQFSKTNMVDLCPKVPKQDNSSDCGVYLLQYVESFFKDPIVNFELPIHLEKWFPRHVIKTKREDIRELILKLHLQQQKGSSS
# Chain of Caspase-3 (Homo sapiens) (P42574 28-227 limits assumed): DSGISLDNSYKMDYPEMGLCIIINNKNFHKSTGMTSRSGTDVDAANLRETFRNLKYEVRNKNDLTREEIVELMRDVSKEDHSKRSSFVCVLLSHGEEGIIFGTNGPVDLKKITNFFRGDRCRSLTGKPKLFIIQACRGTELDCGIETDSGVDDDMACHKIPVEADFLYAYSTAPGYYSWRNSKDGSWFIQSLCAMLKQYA
# Chain of Sentrin-specific protease 8 (Homo sapiens) (Q96LD8 whole entry, looked up, the tested form may be a part): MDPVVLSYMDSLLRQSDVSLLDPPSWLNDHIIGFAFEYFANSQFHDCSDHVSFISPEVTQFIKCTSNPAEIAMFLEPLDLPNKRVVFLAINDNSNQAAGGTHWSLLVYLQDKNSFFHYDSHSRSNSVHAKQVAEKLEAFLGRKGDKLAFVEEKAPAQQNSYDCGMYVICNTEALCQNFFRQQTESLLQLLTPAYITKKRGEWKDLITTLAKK
smiles,measurement,setting,value
CCOc1cc(N2CCOCC2)c(OCC)cc1NC(=O)c1cc(C)nc2ccccc12,cytotoxicity,[1],-9.1%
COc1cccc(/C=C/C(=O)Nc2ccc3c(c2)OCCO3)c1,cytotoxicity,[1],48.7%
CC(Nc1nc(N2CCCC2)nc2ccccc12)c1ccccc1 (stereo unspecified),cytotoxicity,[1],8.3%
c1ccc2cc3c(NCCN4CCOCC4)ccnc3cc2c1,cytotoxicity,[1],18%
O=C(CSc1nnc(-c2ccc([N+](=O)[O-])cc2)o1)Nc1ccccn1,cytotoxicity,[1],57% (active)
Cc1ccc(NC(=O)CS(=O)CC(=O)N(c2ccccc2)C(C)C(=O)NC2CCCC2)cc1 (stereo unspecified),cytotoxicity,[1],14.8%
Cc1cc(C)nc(Nc2n[nH]c(-c3ccccc3N)n2)n1,cytotoxicity,[1],37.6%
Cc1nc(-c2ccc(Cl)cc2)sc1C(=O)NN,cytotoxicity,[1],57.2% (active)
CS(=O)(=O)N(CC(=O)N1CCOCC1)c1ccc2c3c(cccc13)CC2,cytotoxicity,[1],-7.5%
CCCC(=O)Nc1nnc(CC(=O)OCC)s1,cytotoxicity,[1],-5.4%
Cc1ccc(-n2nc3cc(C)c(NC(=O)c4cccnc4)cc3n2)cc1,cytotoxicity,[1],34.7%
CNC(=O)CSc1nnc(CCc2ccccc2)n1-c1ccccc1,cytotoxicity,[1],0.9%
O=C(Nc1ccn(Cc2ccccc2)n1)c1cccc(F)c1,cytotoxicity,[1],39.6%
O=C(c1ccc(F)cc1)n1c(=S)nc2ccccn21,cytotoxicity,[1],81.2% (active)
same,inhibition,[2],-90.8%
same,inhibition,[3],16.3%
same,inhibition,[4],14.2%
same,inhibition,[5],50.1% (active)
same,inhibition,Caspase-3 (Homo sapiens),19.5%
same,inhibition,[6],-9.8%
COc1ccc(-c2cc(C(=O)NCc3ccco3)no2)cc1OC,cytotoxicity,[1],17.4%
